Experimental data: PubChem BioAssay (NCI)
About 83,000 compounds went through this panel and 20% of them were active in at least one assay; those are over-represented in the sample as a whole.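 Single-dose data. Exposure time 48 hours. Values below 10 considered active.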 Unmarked numbers belong to inactive results. Activity calls are given as the source filed them.

Assays:
Assay in all cases: NCI-60 one-dose screen, 48 h (100 = growth as untreated, 0 = no growth, -100 = all killed)
Conditions in all cases: 10 µM unless noted
[1] = system: SR leukemia
[2] = system: RPMI-8226 leukemia
[3] = system: OVCAR-8 ovarian
[4] = system: OVCAR-5 ovarian
[5] = system: OVCAR-4 ovarian
[6] = system: SK-OV-3 ovarian
[7] = system: IGROV1 ovarian
[8] = system: OVCAR-3 ovarian
[9] = system: HS 578T breast
[10] = system: NCI/ADR-RES ovarian
[11] = system: T-47D breast
[12] = system: BT-549 breast
[13] = system: MDA-MB-435 melanoma
[14] = system: SW-620 colon
[15] = system: MCF7 breast
[16] = system: HCT-116 colon
[17] = system: HCC-2998 colon
[18] = system: KM12 colon
[19] = system: MDA-MB-468 breast

Row | SMILES | growth [1] | growth [2] | growth [3] | growth [4] | growth [5] | growth [6] | growth [7] | growth [8] | growth [9] | growth [10] | growth [11] | growth [12] | growth [13] | growth [14] | growth [15] | growth [16] | growth [17] | growth [18] | growth [19]
1 | COc1cc(C2CC(c3cc(OC)c(OC)c(OC)c3)=NN2C(C)=O)ccc1OCc1ccccc1 (stereo not given) | 32.1% | 24.2% | 46.7% | 59.8% | 22.3% | 71.3% | 42.9% | 41% | 41% | 38.4% | 2.7% (active) | 17.4% | 44.6% | 55.1% | 17.1% | 24.3% | 71.2% | 33.9% | 
2 | O=C1NC(=O)/C(=C/c2ccccc2OCc2cc3ccccc3nc2Cl)S1 | 105% | 93.7% | 68.4% | 112% | 88.2% | 81.7% | 91.5% | 71.7% | 28.8% | 87.6% | 75.3% | 78.7% | 101% | 109% | 74.3% | 108% | 114% | 85.2% | 80.6%
3 | CCN(CC)c1ccnc(CNCCSC(c2ccccc2)(c2ccccc2)c2ccc(C)cc2)c1 | -60.8% (active) | -42% (active) | -90.3% (active) | -70.6% (active) | -21% (active) | -87.4% (active) | -30.9% (active) | -88.4% (active) | -49.3% (active) | -84.3% (active) | -67.8% (active) | -91.9% (active) | -90.6% (active) | -72.2% (active) | -82.4% (active) | -88.2% (active) | -96.4% (active) | -83.9% (active) | -92.3% (active)
4 | C/C(=N\N=C1/C(=O)Nc2ccccc21)c1ccc2c(c1)Nc1ccccc1S2 | 44.5% | 38.7% | 56% | 83.7% | 37.4% | 101% | 45.6% | 34.9% | 72.1% | 59.4% | 26.8% | 43.9% | -52.5% (active) | 63.5% | 22.2% | 16.2% | 75.7% | 66.4% | 34.6%
5 | CCCCSc1nc(NCCc2c[nH]c3ccccc23)c(C#N)c(-c2ccc(F)cc2)n1 | 5.24% (active) | 49.7% | 75.1% | 97.3% | 76.1% | 83% | 92.3% | 74.3% | 58.3% | 58.2% | 48.5% | 101% | 73.1% | 60.4% | 44.8% | 26.5% | 64.9% | 32% | 69.8%
6 | COc1ccc(-c2c(Nn3cnnn3)no[n+]2[O-])cc1 | 38.7% | 42% | 46.4% | 85.6% | 53.4% | 91.1% | 19.8% | 46.5% | 50% | 54.9% | 48.8% | 61.1% | 44.4% | 41.5% | 31% | 23.8% | 56.2% | 68.2% | 46.3%
7 | COc1cc2c(c(OC)c1OC)C(=O)CC(c1cccc(NC(=O)c3cc(NC(=O)[C@@H](N)CO)ccc3C)c1)O2 (stereo not given in full) | 100% | 108% | 104% | 101% | 112% | 111% | 114% | 121% | 110% | 104% | 110% | 121% | 120% | 119% | 103% | 116% | 115% | 108% | 92.6%
8 | Cc1ccc([C@H]2C(C(=O)c3ccc(Cl)cc3)C3(N[C@@H]2c2ccccc2)C(=O)Nc2ccc(Cl)cc23)cc1 (stereo not given in full) | -3.12% (active) | 32.4% | 59.3% | 67.5% | 57.4% | 67.4% | 50.9% | 45.8% | 74.4% | 54.6% | 31.6% | 80.9% | 64.3% | 64.1% | 16.7% | 23.7% | 18.8% | 34.8% | 
9 | S=c1c2ccccc2nc2n1CCc1c-2[nH]c2ccccc12 | 67.7% | 89.5% | 28.6% | 86.8% | 50.3% | 42.2% | 48.2% | 67.2% | 8.23% (active) | 49.6% | 37.2% | 49.9% | 88.6% | 80.9% | 43% | 48.7% | 64.9% | 80.9% | 
10 | Cc1occc1C(=O)NN1C(=O)/C(=C/C=C/c2ccc([N+](=O)[O-])o2)SC1=S | 5.76% (active) | -8.57% (active) | -53.9% (active) | -93.3% (active) | -85% (active) | 20.1% | -87.6% (active) | -100% (active) | 19.4% | -6.81% (active) | -15.9% (active) | -91% (active) | -66.2% (active) | -43.2% (active) | -33% (active) | -73.2% (active) | -75% (active) | -66.2% (active) | -52.3% (active)
11 | CN(C)c1nc(NCCNS(=O)(=O)c2ccc(C3=Nc4c(N)nc(N)nc4NC(c4ccc(F)cc4)C3)cc2)nc(Nc2ccc(F)cc2)n1 (stereo not given) | 0.331% (active) | -6.35% (active) | 43.5% | 78.2% | 40.8% | 73.4% | 38.6% | 40.9% | 51.8% | 98% | 40.6% | 48.7% | 31% | 39.4% | 5.29% (active) | 30.6% | 28.6% | 24.5% | 
12 | CC1(C)CC[C@]2(C(=O)O)CC[C@]3(C)C(=CCC4[C@@]5(C)C[C@@H](O)[C@@H]6OC(c7ccccc7F)OC[C@@]6(C)C5CC[C@]43C)C2C1 (stereo not given in full) | 7.37% (active) | 10% | 12% | 28.2% | 30.7% | 12.7% | 20% | -11% (active) | 21.6% | 6.19% (active) | 21.3% | -15.9% (active) | 17.4% | 14.6% | 4.83% (active) | -0.989% (active) | 11.1% | 7.3% (active) | 5.82% (active)
13 | CCOC(=O)C1=C(N)N(c2ccccc2)C2=C(C(=O)CC(C)(C)C2)C1c1ccc(N2CCOCC2)cc1 (stereo not given) | 83.8% | 96.2% | 97.1% | 101% | 101% | 102% | 108% | 113% | 95.1% | 100% | 93.7% | 103% | 104% | 101% | 90.7% | 99.1% | 108% | 105% | 
14 | C#CCOc1ccc(/C=N/Nc2nc(-c3ccc(Cl)cc3)cs2)cc1OC | 22.2% | 38.5% | 51.7% | 86.9% | 54.2% | 88.2% | 88.1% | 69.1% | 81.1% | 46% | 18.5% | 36% | 44.1% | 82.2% | 21.8% | 48.1% | 90.3% | 61.8% | 42.1%
15 | Cc1ccc2c(c1)nc(-c1ccccc1)n2CC(=O)N=Nc1c(O)[nH]c2ccc(Br)cc12 | 0.421% (active) | -1.7% (active) | -67.2% (active) | -20.2% (active) | -49.3% (active) | -32% (active) | -78% (active) | -75.2% (active) | -5.01% (active) | -69.6% (active) | -46% (active) | -72.1% (active) | -33.4% (active) | 2.54% (active) | -69.7% (active) | -91.7% (active) | -72% (active) | -46% (active) | -78.4% (active)
